Sfp inh: Sfp phosphopantetheinyl transferase inhibition | Q9F4F7 | Biochemical Sfp PPTase activity, qHTS | Potency, µM, inactives show largest response in the series, negative = inhibition, usual class: inhibitors | 310,000 compounds, 3.5% hits;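 also: the enzyme is Sfp with the accession as filed and its product quenches rhodamine fluorescence; 0% = enzyme reaction without inhibitor and -100% = no enzyme wells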
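Sfp 15 nM + cpd, 15 min RT; start w/ rhodamine-CoA 5 uM, BHQ-2-YbbR 12.5 uM (final); 50 mM Hepes pH 7.6, 10 mM MgCl2, 0.01% NP-40, 0.01% BSA; read 525/598 nm at 0 and 30 min.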
JMJD2A Tudor: JMJD2A Tudor domain (human) inhibition | O75164 | AlphaScreen JMJD2A-Tudor / H3K4me3 peptide binding | 390,000 compounds, 4.4% hits | Potency, µM (series often up to 114 µM), for inactives: at the highest dose activity change, negative = inhibition, usual class: inhibitors; also: % is scaled to controls: 0 for no effect and ±100 for the full control effect; nearly all actives have a fitted effect of over 50% in size
HP1b chromo inh: HP1-beta chromodomain-methylated histone interaction inhibition. P83916. AlphaScreen HP1-beta / biotin-H3K9me3 peptide binding. Potency, µM (titrated, usually from 114 µM), inactives show top-dose activity change, negative = inhibition, actives largely listed as inhibitors. 390,000 compounds, 0.56% hits; also: nearly all actives have a fitted effect of over 70% in size
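AlphaScreen: HP1-beta (50 nM) preformed 30 min with biotin-H3(1-18)K9me3 peptide (50 nM) in PBS pH 7.4, 0.01% Tween-20. Compound added for 30 min at RT, then streptavidin donor/nickel chelate acceptor beads (10 ug/mL) for 30 min.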
BAZ2B block: BAZ2B (human) inhibition | AlphaScreen BAZ2B-H3K14Ac peptide displacement | Potency, µM (series often up to 114 µM), for inactives: at the highest dose activity change, negative = inhibition, usual class: inhibitors | AID 504333 | 360,000 compounds, 4.4% hits; also: % is scaled to controls: 0 for no effect and ±100 for the full control effect; nearly all actives have a fitted effect of over 60% in size
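AlphaScreen displacement: compounds (up to 110uM) incubated 30 min at room temperature with a preformed 50 nM BAZ2B/50 nM biotinylated H3K14Ac peptide complex in PBS pH 7.4 with Tween-20. Donor and acceptor beads at 10 ug/mL final added, 20 min light-protected before reading.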
G9a inh: inhibitors of human histone lysine methyltransferase G9a; Q96KQ7; G9a H3K9 monomethylation, AlphaScreen, 2 h; Potency, µM (titrated, usually from 102 µM), without a hit: at the top dose activity, negative = inhibition, most hits filed as inhibitors; AID 504332; 350,000 compounds, 8.8% hits; also: % is scaled to controls: 0 for no effect and ±100 for the full control effect; nearly all actives have a fitted effect of over 75% in size
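Readings reflect AlphaScreen signal from monomethyl-H3K9 antibody detection. HMT at 20 nM; substrate b-H3K9 500 nM; cofactor SAM 20 uM; 2 h RT reaction; compounds tested as titrations in qHTS with 15 min preincubation.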
PLK1 PBD block: inhibitors of human PLK1 polo-box domain binding. Plk1 PBD binding of FITC phosphopeptide, fluorescence polarization. Potency, µM, for inactives: max response, negative = inhibition, usual class: inhibitors. 360,000 compounds, 2.8% hits; also: series mostly up to about 57 µM; % is scaled to controls: 0 for no effect and ±100 for the full control effect; nearly all actives have a fitted effect of over 65% in size
Target sequence (P53350 whole entry, looked up, the tested form may be a part): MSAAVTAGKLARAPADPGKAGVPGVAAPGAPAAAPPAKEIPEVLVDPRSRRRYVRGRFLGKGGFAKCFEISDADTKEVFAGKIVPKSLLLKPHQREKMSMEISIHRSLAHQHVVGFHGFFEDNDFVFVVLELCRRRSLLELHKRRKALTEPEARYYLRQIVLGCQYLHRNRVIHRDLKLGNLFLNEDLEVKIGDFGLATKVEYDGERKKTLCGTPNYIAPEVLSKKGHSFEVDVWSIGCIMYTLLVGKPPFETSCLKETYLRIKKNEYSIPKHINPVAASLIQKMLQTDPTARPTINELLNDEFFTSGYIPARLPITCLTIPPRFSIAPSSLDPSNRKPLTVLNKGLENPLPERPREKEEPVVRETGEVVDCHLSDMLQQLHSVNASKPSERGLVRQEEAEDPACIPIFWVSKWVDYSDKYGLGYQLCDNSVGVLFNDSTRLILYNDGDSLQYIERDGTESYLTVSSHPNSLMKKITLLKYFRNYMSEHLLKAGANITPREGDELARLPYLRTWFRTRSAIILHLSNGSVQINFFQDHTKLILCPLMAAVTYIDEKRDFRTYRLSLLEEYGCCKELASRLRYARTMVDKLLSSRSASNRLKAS
* = called active by the depositor; u = inconclusive; x = no result given; [ ] = another dose, or the depositor's remark. In the library only some 12% were active in any assay of this set; here they are far more common. Calls follow the shape of the dose curve; as a rule, active = well fitted curve in the direction sought with a large enough effect; inconclusive = small, poorly fitted or top-dose-only effect, or another doubt; inactive = no such curve, though single readings can be large; an effect the other way counts as inactive or inconclusive. Potency is read from the fitted curve at half-maximal effect.

SMILES	Sfp inh	JMJD2A Tudor	HP1b chromo inh	BAZ2B block	G9a inh	PLK1 PBD block
CSc1nc2c(c(=O)[nH]1)CCCC2	4%	5%	37%	8%	-1%[12.7 µM]	5%
COc1ccc(-c2ccc(OC)c([C@H]3[C@H]4C=CC[C@@H](C)[C@@H]4C(=O)N3Cc3ccccc3)c2)cc1OC	-26%	40µM*	-18%	-33%	-16%[59 µM]	u
CCCOc1cccc(C2/C(=C(/O)c3ccc4c(c3)CC(C)O4)C(=O)C(=O)N2CCN2CCOCC2)c1 (centres undefined)	3%	-15%	24%	-21%[57.1 µM]	50µM*	-8%
O=C1c2cccc3c([N+](=O)[O-])ccc(c23)C(=O)N1c1ccc(Cl)cn1	-13%	u	u	45µM*	u	u
CC(C)[C@H](NC(=O)c1ccccc1)C(=O)OCc1nnc(-c2ccccc2)o1	16%	22µM*	u	x	-49%	27µM*
COc1cccc(-c2nnc(-c3ccco3)o2)c1	6%	50µM*	-2%	5%	-8%	30µM*
Cc1nc2c(C(=O)NC(C)c3ccccc3)cnn2c(C)c1Cc1ccccc1 (centres undefined)	x	-11%	23%	7%	7%[59 µM]	x
Cc1ccccc1CN1CCN(CC(=O)NCc2ccccc2)CC1	18%	-16%	30%	-14%	27%	-11%
CCCCC(=O)Nc1sc(C(=O)N(CC)CC)c(C)c1C(=O)OC	13µM*	71µM*	u	-18%	2.2µM*	4.7µM*
S=c1[nH]nc(-c2ccncc2)n1/N=C/C=C/c1ccccc1	-19%	4.5µM*	u	-31%	u	-26%
O=C(N/N=C/c1cccc([N+](=O)[O-])c1O)c1cccs1	22%	50µM*	3%	22µM*	50µM*	-1%
CCOC(=O)C(=O)Cc1nc2ccccc2s1	2%	-29%	14%	u	50µM*	-10%
COC(=O)c1cc(NC(=O)[C@H](CCS(C)(=O)=O)N2Cc3ccccc3C2=O)cc(C(=O)OC)c1	x	-11%	20%	-39%	-39%[59 µM]	x
N#CCCN(C(=S)NC(=O)C1CCCCC1)c1ccccc1F	x	3%	25%	x	x	-18%
COc1ccc(Br)cc1C(=O)N/N=C/c1ccc([N+](=O)[O-])cc1	-9%	-28%	-4%	-6%	-34%	-26%
N#CCSc1nnc(-c2sc3ccccc3c2Cl)o1	0%	-18%	22%	5%	12%[59 µM]	-4%
COc1ccc(NC(=O)c2ccc(=O)oc2)cc1	10%	-22%	36%	-4%	50µM*	-8%
O=C(/C=C/c1ccc(O)c(O)c1)c1ccccc1O	-10%	3.5µM*	45µM*	40µM*	13µM*	10%
O=C(Cn1nnc(-c2ccccc2)n1)NNC(=O)c1ccc(Br)cc1	10%	-14%[11.4 µM]	3%	-21%	16%	-17%
COc1ccccc1C(=O)NCCSCc1c(F)cccc1Cl	9%	6%	39%	8%	71µM*	-9%
Cc1ccc(Cn2nc(C)c(NC(=O)CSc3nc4c(c(C(F)(F)F)n3)CCc3ccccc3-4)c2C)cc1	10%	-9%	21%	-7%	13%[59 µM]	-7%
O=C1C(NS(=O)(=O)c2ccc(Cl)cc2)=C(N2CCCCC2)C(=O)c2ccccc21	-2%	11µM*	u	5.6µM*	10µM*	-18%
CC(=O)NC1(C(F)(F)F)C(=O)Nc2c1c(=O)[nH]c(=O)n2Cc1ccco1 (centres undefined)	-14%	-20%	28%	-39%	-20%[59 µM]	-6%
O=C(NCC(c1ccco1)N1CCc2ccccc21)c1ccccc1 (centres undefined)	x	u	-18%	u	50µM*	1%
Nc1c2c(nc3ccccc13)N(c1ccccc1)CC2	-101%	35µM*	u	0%	u	-6%
SMILES	Sfp inh	JMJD2A Tudor	HP1b chromo inh	BAZ2B block	G9a inh	PLK1 PBD block
C#CCOCCOCCOCCNc1nc(N2CCN(C(=O)[C@H](CCCCN)n3cc([C@@H](N)CC(N)=O)nn3)CC2)nc(N2CCN(C(=O)[C@H](CCCCN)n3cc([C@@H](N)CC(N)=O)nn3)CC2)n1	x	79µM*	40%	x	x	-29%
Cc1cc(C)n2nc(-c3ccc(F)cc3)cc2n1	x	x	x	x	x	-4%
COCCNC(=O)C1CCN(Cc2cccc(OCc3ccccc3)c2)CC1	-9%	0.79µM*	u	u	22%[0.501 µM]	-10%
CN(CC1CCCO1)S(=O)(=O)c1ccc(C(=O)Nc2nc(-c3ccccn3)cs2)cc1 (centres undefined)	17%	50µM*	17%	28µM*	4%	-13%
CCOC(=O)C(NC(=O)CCl)(Nc1sc(C)c(CC)c1C#N)C(F)(F)F (centres undefined)	-8%	-12%	43%	-6%	25µM*	-19%
CCc1ccccc1NC(=O)c1cc(S(=O)(=O)N(CC)c2ccccc2)ccc1F	x	-5%	28%	9%	6%[59 µM]	x
CCC/C=C(\CCC)C(NS(=O)(=O)c1ccc(-c2ccccc2)cc1)c1ccc(C(=O)OC)cc1 (centres undefined)	9%	x	x	x	x	x
Cc1c(NC(=O)C(CC(=O)O)NCc2ccco2)c(=O)n(-c2ccccc2)n1C (centres undefined)	-11%	5µM*	-7%	50µM*	u	-1%
C[C@]12CC[C@@H](O)C[C@@H]1CC[C@@H]1[C@@H]2CC[C@]2(C)C=CC[C@@H]12	26%	x	x	x	29%[59 µM]	x
Cc1cc(C(=O)Nc2c(F)cc(F)cc2Br)n(-c2ccccc2)n1	17%	-6%	31%	-6%	-9%	2%
CC(C)CN1C(=O)CC(Sc2ccccc2C(=O)O)C1=O (centres undefined)	-5%	-25%	46%	-11%	1.1µM*	-7%
Cc1cc(C)n2cc(CSc3ccc(Br)cc3)nc2n1	-1%	-28%	22%	u	-16%	-10%
CCCCCCCCN1C(=O)[C@H](CC(=O)NCC23CC4CC(CC(C4)C2)C3)C[C@@]2(C(=O)OCC)CCC=C12	x	x	x	x	x	-2%
O=C1c2ccccc2C(=O)N1OS(=O)(=O)c1ccc(F)cc1	8.9µM*	9%	41%	-32%	2.2µM*	5.3µM*
CC(=O)Nc1nc2ccccc2n1CCOc1ccccc1	1%	-16%	25%	-12%	-4%[59 µM]	1%
COc1ccc([N+](=O)[O-])c(S(=O)(=O)c2ccc(Cl)cc2)n1	u	-28%	33%	-29%	18µM*	3µM*
O=[N+]([O-])c1cc(Cl)cc(/C=N/n2cnnc2)c1O	23%	-20%	-4%	x	-11%	-16%
Cc1ccc(NS(=O)(=O)c2ccc(OCC(=O)NCC3CCCO3)cc2)cc1 (centres undefined)	2%	50µM*	-5%	5%	6%	30µM*
O=c1cc(-c2ccco2)oc2ccc(Cl)cc12	20%	-11%	21%	4%	-18%[12.7 µM]	-8%
Cc1nc(NCCc2ccccc2)sc1C(=O)N(C)C	u	-4%	-17%	6%	25µM*	19µM*
O=c1c(-c2ccc(F)cc2)[n+]([O-])c2ccccc2n1OCc1ccccn1	7%	-20%[11.4 µM]	-9%	3%	-36%	21µM*
Nc1c(C(=O)NCc2cccnc2)sc(=S)n1-c1ccccc1	13µM*	u	-43%	-11%	u	17µM*

Screening results: PubChem BioAssay, National Center for Advancing Translational Sciences (NCATS)
